In all, about 360,000 compounds went through this assay and about 780 (0.22%) were called active. The sample holds actives, similar compounds and a random draw of the others, so the mix is not that of the screen. No stated cut-off is given here; in the data, active means inhibition above about 8.5% (passing the limit was not always enough); inconclusive means no clear call, values can overlap the other calls.
test system: Mycobacterium tuberculosis FadD28 fatty-acid-AMP ligase; assay: inhibitors of FadD28 bisubstrate probe binding, primary screen, biochemical, fluorescence polarization, single point (AID 588549); conditions: at 12.5 µM, stronger effect = higher value

| Compound | inhibition |
| --- | --- |
| COc1cc(/C=C2/C(=O)NN(c3cccc(Cl)c3)C2=O)cc(Br)c1O | 14.2% (active) |
| Cc1ccc(S(=O)(=O)N2CCOCC2)cc1NC(=O)CSc1nnc(N)s1 | 1.4% (inactive) |
| O=C(O)c1[nH]c2ccccc2c1C(c1cccc(O)c1)c1c(C(=O)O)[nH]c2ccccc12 | 28.9% (active) |
| COCCNC(=O)c1ccc2nc(Cc3ccc(OC)c(OC)c3)oc2c1 | -2.89% (inactive) |
| CC(C)Cc1nn2c(=O)cc(O)nc2s1 | 0.338% (inactive) |
| COCCNC(=O)Nc1ccc2nc(-c3ccco3)c(-c3ccco3)nc2c1 | 20.8% (active) |
| O=C(Cc1ccc([N+](=O)[O-])cc1)NCCS(=O)(=O)N1CCN(c2ccccc2)CC1 | -0.717% (inactive) |
| COc1ccccc1OCCC(=O)OCC(=O)NCc1ccccc1 | -1.13% (inactive) |
| Cc1nn(Cc2ccccc2)c(C)c1C(=O)N1CCN(CC(=O)Nc2ccccc2Cl)CC1 | -3.56% (inactive) |
| O=C(O)c1ccc(N/N=C/c2ccc3ncccc3c2)cc1 | -1.11% (inactive) |
| CCOC(=O)c1ccccc1N1C(=O)C2Sc3[nH]c(=O)sc3C(/C=C/c3ccccc3)C2C1=O (stereo not drawn) | 0.286% (inactive) |
| O=Nc1c(O)cc(O)c2ccccc12 | -1.75% (inactive) |
| CCCN(C(=O)c1nc2nccc(C)n2n1)c1c(N)n(Cc2ccccc2)c(=O)[nH]c1=O | 0.906% (inactive) |
| O=[N+]([O-])c1ccc(C=Nc2ccc(Cl)cc2Cl)s1 | -1.01% (inactive) |
| CC/C(=N\NC(=O)c1ccccc1O)c1c(O)n(Cc2ccccc2)c(=O)[nH]c1=O | 17.8% (active) |
| Nc1ncc(CN2CCCC(C(=O)Nc3ccc(-c4ccco4)cc3)C2)cn1 (stereo not drawn) | -5.68% (inactive) |
| CCOCN(C(=O)Cn1c(C(C)O)nc2ccccc21)c1c(C)cccc1CC (stereo not drawn) | -5.11% (inactive) |
| Cc1cc(OCCCC(=O)Nc2cc(S(=O)(=O)N3CCOCC3)ccc2N2CCOCC2)ccc1Cl | 0.172% (inactive) |
| COc1cc(CCC(=O)Nc2ccncc2Cl)cc(OC)c1OC | -0.965% (inactive) |
| CCOC(=O)C(CC)/C(C)=N\NC(=O)c1cccc(C)c1 (stereo not drawn) | -0.964% (inactive) |
| COc1ccc(OC)c(C(=O)c2coc3ccc(O)c(CN4CCOCC4)c23)c1 | -2.66% (inactive) |
| CCOc1ccc(CN(C)C(=O)c2ccc(=O)[nH]c2)cc1 | -0.407% (inactive) |
| O=C(OCC(=O)N1CCN(c2ccccc2)CC1)c1ccc([N+](=O)[O-])s1 | 0.124% (inactive) |
| COc1ccccc1CNC(=O)CSc1nc(=O)n(Cc2ccncc2)c2c1CCC2 | -0.173% (inactive) |
| COC(=O)C1CC2=C(CC(C)(C)CC2=O)N(c2ccccc2)C1=O (stereo not drawn) | 1.35% (inactive) |
| O=S(=O)(NCCCCCCNS(=O)(=O)c1c(F)cccc1F)c1ccc2c(c1)OCCO2 | -2.1% (inactive) |
| COC(=O)C1CCN(C(=O)c2ccc3oc(Cc4ccc(Cl)cc4)nc3c2)CC1 | -0.812% (inactive) |

| Compound | inhibition |
| --- | --- |
| COC(=O)CCCCC1=CCC2C(=O)C=C(O)C2C1 (stereo not drawn) | -1.93% (inactive) |
| CCC(=O)Nc1cccc(NC(=O)CSc2nnc(-c3ccc(NS(C)(=O)=O)cc3)n2C)c1 | 1.19% (inactive) |
| CC/C(=N\NC(=O)c1ccccc1Cl)c1ccc(Br)s1 | -2.73% (inactive) |
| Cc1ccc(C(c2sc3nc(C)nn3c2O)N2CCN(c3ccc(F)cc3)CC2)cc1 (stereo not drawn) | -3.79% (inactive) |
| CN1C(=O)CC(c2ccccc2)C1=O (stereo not drawn) | -1.61% (inactive) |
| O=C(OCc1ccc([N+](=O)[O-])cc1)C1CC(=O)N(Cc2ccccc2Cl)C1 (stereo not drawn) | -0.71% (inactive) |
| Cn1c(=O)n(CCc2ccccc2)c(=O)c2c1nc1n2CCCN1c1ccccc1 | -3.89% (inactive) |
| CCCS(=O)(=O)Nc1c(C(=O)O)[nH]c2ccccc12 | 1.47% (inactive) |
| CC(=O)Nc1cccc(/C(C)=N/NC(=O)c2c(-c3ccccc3Cl)noc2C)c1 | -2.25% (inactive) |
| COCCN(C(=O)c1ccccc1F)c1c(N)n(Cc2ccccc2)c(=O)[nH]c1=O | -1.47% (inactive) |
| COc1cccc(/C=N/Nc2ccc(S(=O)(=O)Nc3ccccc3C(=O)O)cc2[N+](=O)[O-])c1O | 35.4% (active) |
| CNS(=O)(=O)c1cnccc1N1CCN(c2cccc(C)c2)CC1 | -0.922% (inactive) |
| COc1ccc(N2C(=O)/C(=C/c3ccco3)C(=O)NC2=S)cc1 | 32.5% (active) |
| COc1ccc(OC)c(S(=O)(=O)N(C)CC(=O)N2CCN(c3ccccc3)CC2)c1 | -3.85% (inactive) |
| CC(C)CC(=O)Nc1nnc(S(=O)(=O)N(C)c2ccc(Cl)cc2)s1 | 19.6% (active) |
| COCCNC(=O)CCCn1c(=O)c2ccccc2n(Cc2cccc([N+](=O)[O-])c2)c1=O | -2.03% (inactive) |
| COc1ccc(CCNC(=S)NC(=O)/C=C/c2ccc(C)cc2)cc1OC | -0.381% (inactive) |
| OC(CNC1CCCC1)COc1ccc(F)cc1 (stereo not drawn) | -4.58% (inactive) |
| CC1CCN(c2ccc(C(=O)Nc3nnc(C4CC4)s3)cc2[N+](=O)[O-])CC1 | -1.32% (inactive) |
| Cc1nnc(CN(C)Cc2cn[nH]c2-c2ccc(-c3ccccc3)cc2)o1 | -1.34% (inactive) |
| CC1CC(C)CN(C(=O)COC(=O)c2ccc3ncsc3c2)C1 (stereo not drawn) | -1.75% (inactive) |
| Cc1ccc(C)c2c1cc(C)c1nnc(SCC(=O)Nc3cccc(C(=O)O)c3)n12 | -2.19% (inactive) |
| CCCCn1c(N)c(N2CCOCC2)c(=O)n(CC(=O)NCCc2ccccc2)c1=O | 0% (inactive) |
| CS(=O)(=O)N(Cc1ccccc1)c1ccc(C(=O)NN=C2CCCCCC2)cc1 | -7.2% (inactive) |
| Cc1ccc(O)c(-c2cc(C(=O)Nc3c(C)n(C)n(-c4ccccc4)c3=O)[nH]n2)c1 | -2.28% (inactive) |
| O=C1c2ccccc2C(=O)N1c1ccccc1S(=O)C(F)(F)F (stereo not drawn) | -3.78% (inactive) |

— PubChem BioAssay AID588549 (Broad Institute, 2011)
